# Results published in PubChem BioAssay (NCI).
# The panel holds about 83,000 compounds, 20% with a hit somewhere; the sample as a whole holds those more often.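 Single-concentration screen, 48 h exposure, 96-well plates. Endpoint: percent growth. Below 10 = active.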 Unmarked numbers belong to inactive results. Calls of active or inactive are those of the source.
# How the values were obtained:
# Experiment in all cases: NCI-60 one-dose screen, 48 h (100 = growth as untreated, 0 = no growth, -100 = all killed)
# Conditions in all cases: 10 µM unless noted
# [1] = test system: SK-MEL-2 melanoma
# [2] = test system: EKVX NSCLC
# [3] = test system: SN12C renal
# [4] = test system: UO-31 renal
# [5] = test system: TK-10 renal
# [6] = test system: ACHN renal
# [7] = test system: CAKI-1 renal
# [8] = test system: A498 renal
# [9] = test system: CCRF-CEM leukemia
# [10] = test system: MOLT-4 leukemia
# [11] = test system: SR leukemia
# [12] = test system: RPMI-8226 leukemia
# [13] = test system: OVCAR-8 ovarian
# [14] = test system: OVCAR-5 ovarian
# [15] = test system: OVCAR-4 ovarian
# [16] = test system: SK-OV-3 ovarian
# [17] = test system: IGROV1 ovarian
# [18] = test system: OVCAR-3 ovarian
# [19] = test system: HS 578T breast
# [20] = test system: NCI/ADR-RES ovarian
SMILES,growth [1],growth [2],growth [3],growth [4],growth [5],growth [6],growth [7],growth [8],growth [9],growth [10],growth [11],growth [12],growth [13],growth [14],growth [15],growth [16],growth [17],growth [18],growth [19],growth [20]
CCC([N+](=O)[O-])S(=O)(=O)c1ccc(C)cc1 (stereo not given),107%,110%,95.3%,82%,102%,104%,80%,103%,99%,117%,113%,106%,95.3%,88.2%,93.6%,108%,103%,150%,129%,92.3%
COc1ccc(C(=O)COc2ccc(/C=C3\COc4ccc(OC)cc4C3=O)cc2)cc1,68.1%,103%,100%,85.8%,105%,99.8%,99.1%,100%,7.46% (active),55.5%,2.54% (active),-5.51% (active),44.3%,108%,92.1%,105%,–,104%,81.7%,80.7%
O=CNc1ccc2c(c1)Cc1cccc(NC=O)c1-2,106%,80.4%,95.8%,78.8%,98.7%,85.8%,93%,105%,107%,75%,108%,103%,99.5%,89.6%,112%,104%,103%,90.2%,97.1%,99.7%
COc1ccc(/C=C/c2nc3ccccc3nc2/C=C/c2ccc(OC)cc2)cc1,101%,96.2%,101%,84.7%,95.8%,97.6%,86.4%,83.9%,98.2%,99.1%,83.8%,98.5%,99.5%,99.8%,88.7%,102%,110%,104%,–,99.5%
COc1ccc(-n2nc(C)c3c(Nc4ccc(NC(=O)Nc5cc(C(F)(F)F)ccc5F)cc4)ncnc32)cc1,25%,24.1%,44.9%,16%,47.5%,25.3%,4.88% (active),56.5%,38.4%,39.3%,28.4%,4.77% (active),26.4%,25.1%,57.8%,29.5%,39.2%,25.2%,28.4%,24.1%
c1csc(C2=NN3C(C2)c2ccccc2OC3c2ccncc2)c1 (stereo not given),96.3%,78.2%,89.9%,64.5%,111%,97.7%,78.2%,110%,95.8%,94.4%,100%,92.8%,96.1%,108%,90.9%,93.8%,76.1%,–,87.2%,98.4%
O=C1c2cc3c(cc2-c2c1c1ccc(F)cc1c(=O)n2C[C@H](O)[C@H](O)[C@H](O)CO)OCO3,-33.4% (active),5.59% (active),-18% (active),-55.2% (active),-25.7% (active),-53.8% (active),-20.6% (active),-85.7% (active),2.16% (active),-12.3% (active),-8.53% (active),-12.9% (active),-3.45% (active),-20.6% (active),5.07% (active),-30.3% (active),7.16% (active),–,-8.24% (active),-23.8% (active)
CC(=O)NCC1c2c(n(C)c3c(Cl)c(Cl)ccc23)C(=O)NC1(C)C (stereo not given),103%,90.7%,85.5%,84.6%,89.5%,95.1%,77.4%,93%,107%,84.9%,75.2%,100%,91.3%,88.7%,103%,116%,96.5%,107%,104%,88.1%
Cn1cccc1-c1nc2c3c(ccc2[nH]1)C(=O)c1ccccc1C3=O,91.4%,65.2%,91.9%,58.7%,98.7%,80.7%,96.3%,88.7%,78.9%,62.1%,27.1%,61.5%,85.8%,90.4%,46.5%,118%,79.1%,95%,115%,81.8%
O=C1/C(=C/N2N=C(c3ccc4ccccc4c3)CC2c2ccccc2O)SC(=S)N1c1cccnc1 (stereo not given),100%,43.2%,39.5%,11.6%,60.1%,43.6%,41.9%,14.3%,11.7%,19.2%,29.2%,-8.29% (active),28.3%,68.6%,66.1%,39.4%,26.4%,–,13.2%,23.6%
COc1cc(C2CC(=O)c3ccccc3N2)cc(OC)c1OC (stereo not given),74.3%,103%,92%,92.4%,105%,102%,93.4%,83.7%,95.5%,97%,99.6%,91.3%,94.3%,–,97.4%,–,99%,110%,–,101%
C=C1c2nc3ccccc3n2C=C(c2ccc(OC)cc2)N1Cc1ccccc1,57.7%,62.6%,98.7%,54.6%,118%,96.2%,101%,69.7%,78.9%,71.5%,47.3%,39.4%,88.3%,–,80.1%,107%,96.7%,–,116%,77.4%
Oc1ccccc1-c1nnc(CNc2ccc(Cl)cc2)o1,30.1%,38.9%,40.6%,19%,44.7%,12.7%,17%,77.9%,11.8%,15.5%,10.4%,23.4%,18.6%,–,34.2%,19.5%,25.9%,–,57.6%,13.4%
COc1cc(CNc2oc(-c3ccccc3)c(-c3ccccc3)c2C#N)cc(CN2CCN(C)CC2)c1O,82.4%,65.6%,77.4%,51.5%,91.9%,65.7%,66%,-7.97% (active),45.6%,-13.7% (active),–,2.73% (active),94.5%,63.8%,55%,95.9%,71.2%,80.2%,70.5%,75.3%
O=C1C=C(O)C(=O)C(CC2=C(O)C(=O)C=C(O)C2=O)=C1O,104%,102%,97.8%,94.6%,106%,97.5%,104%,86.6%,115%,104%,103%,–,105%,91%,101%,–,109%,108%,99.4%,99.6%
